Laboratory results from PubChem BioAssay AID686978 (National Center for Advancing Translational Sciences (NCATS), 2013).
In all, about 420,000 compounds went through this assay and about 64,000 (15%) were called active. Inconclusive results (about 27%) are left out. Calls follow the shape of the dose curve; as a rule, active = well fitted inhibition curve with a large enough effect; inconclusive = small, poorly fitted or top-dose-only effect; inactive = flat fitted curve, though single readings scatter. A selection follows. Entries that show only a call come without a potency.

Test: qHTS for Inhibitors of human tyrosyl-DNA phosphodiesterase 1 (TDP1): qHTS in cells in absence of CPT; also: nearly all actives have a fitted effect of over 55% in size
Conditions: DT40 Tdp1-/- hTDP1 cells, no CPT, ATP luminescence, 48 h; activity change, negative = growth inhibition: at 46.2 µM (top of the series)
Procedure, shortened: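 Cells were dispensed at 400 per well, compounds added by pin tool, plates incubated ≥48 hr at 37 °C, then CellTiter-Glo added for 30 min at room temperature before luminescence reading. Line: DT40 Tdp1-/- complemented with hTDP1; camptothecin omitted.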
Potency is read from the fitted curve at half-maximal effect.

Structure (SMILES)	Potency
COCC1CCCN(Cc2ccc3c(c2)CN(C(=O)c2ccnn2C)CCO3)C1 (stereo unspecified)	inactive
Cc1ccc(/C=C(\C#N)C(=O)Nc2cccc3ncccc23)o1	25.9 µM (active)
O=C(COC(=O)c1ccncc1)c1ccccc1	inactive
O=C(CSc1nc(-c2ccco2)cc(C(F)(F)F)n1)NCc1cccs1	inactive
CC1CCCCN1S(=O)(=O)c1ccc(F)c(C(=O)Nc2ccccc2C(F)(F)F)c1 (stereo unspecified)	18.4 µM (active)
COc1ccc(-c2oc3ncnc(NCCCO)c3c2-c2ccc(OC)cc2)cc1	16.4 µM (active)
CCc1ccc(CNC(=O)C2CCCN(c3nc4ccccc4o3)C2)cc1 (stereo unspecified)	inactive
COc1ccc(C2N=C(N)N=C(N)N2c2ccccc2)cc1OC (stereo unspecified)	inactive
Cc1noc(C)c1NC(=O)Nc1cccc2c1O[C@H](CN(C)S(=O)(=O)c1c(C)noc1C)[C@@H](C)CN([C@H](C)CO)C2=O	inactive
CCCc1cc(C(=O)Nc2ccc(C(=O)OC)cc2)cs1	inactive
Cc1ccc(S(=O)(=O)N2CCN(C(=O)COC(=O)CNC(=O)c3ccc(C(C)(C)C)cc3)CC2)c(C)c1	inactive
O=C(Cc1cccc2ccccc12)NCCC1=CCCCC1	29.1 µM (active)
CC(=O)c1cccc(NC(=O)[C@@H](NC(N)=O)C(C)C)c1	inactive
Cc1ccc(N(C(=O)c2sc(C)nc2C)C(C(=O)NC(C)(C)C)c2ccncc2)cc1 (stereo unspecified)	inactive
O=S(=O)(c1cccc(C(F)(F)F)c1)N1CCN(c2cnccn2)CC1	inactive
O=C(CC(=O)c1cccnc1)c1ccccc1	20.6 µM (active)

Structure (SMILES)	Potency
COc1cc(OC)cc(-c2c(C#Cc3ccsc3)c3cc(-c4ccc(SC)cc4)ccc3n2C)c1	inactive
COc1ccc(NC(=O)CSCc2ccc([N+](=O)[O-])cc2)cc1OC	inactive
CC1CCCC(C)N1C(=O)CSc1nnnn1C1CCCC1 (stereo unspecified)	inactive
Cc1ccc(Cn2c(C)c3cnn(CC(=O)NCCN4CCOCC4)c(=O)c3c2C)cc1	inactive
CCCCn1c(=N)c(S(=O)(=O)c2ccccc2)cc2c(=O)n3cccc(C)c3nc21	inactive
N/C(=N\OC(=O)c1ccc([N+](=O)[O-])cc1)c1ccccn1	inactive
O=C(CCC1CCCN(C(=O)c2ccc(F)c(F)c2)C1)N1CCN(c2ccccn2)CC1 (stereo unspecified)	18.4 µM (active)
COc1ccc(CNC(=O)[C@@H]2CC=C[C@@H]3CCN(C4CC4)C(=O)[C@@H]32)cc1	inactive
O=C(NNc1ccccc1Cl)C(O)(c1cccc(C(F)(F)F)c1)c1cccc(C(F)(F)F)c1	16.4 µM (active)
O=c1[nH]nc(Cc2ccccn2)c2ccccc12	inactive
CCC(=O)Nc1ccc2nn(-c3ccc(F)cc3)nc2c1	inactive
COc1ccc(OC)c(NC(=O)C2(C)CCN2C(=O)Cc2ccccc2)c1 (stereo unspecified)	inactive
Cc1ccc(SCC(=O)NNC(=O)c2ccc(S(C)(=O)=O)cc2)cc1	inactive
CC(C)(C)C(=O)N(Cc1ccccc1)c1ccccn1	inactive
O=C(CCCCCNC(=O)c1ccccc1)N/N=C/c1ccccc1	inactive
